Compound activity as filed in PubChem.
Compounds with a hit are over-represented: about 1.2% of the library has one in this group of screens.
PG9 Ab binder = binds the HIV-1 gp120 antibody PG9. 360,000 tested, 0.43% active. TR-FRET gp120-PG9 antibody binding. inhibition, % at 6.7 µM. AID 624416; in the data active = inhibition above about 8.5%
PKA-R2B activ = activates the human PKA-R2B holoenzyme complex | AID 504700 | activation, % at 11.4 µM | PKA-R2B holoenzyme dissociation, Cy5-IP20 fluorescence polarization; R2B truncated from residue 108, S112A mutant; 0% DMSO only, 100% 113 µM cGMP | 340,000 tested, 0.079% active | P22694+P31323;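 active = activation above a cutoff set at the mean over all compounds plus 3 SD, cut at about 18% in these data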;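 also: higher means more holoenzyme dissociation and a rise in polarization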
Target sequence (P31323 whole entry, looked up, other chains not shown, the tested form may be a part): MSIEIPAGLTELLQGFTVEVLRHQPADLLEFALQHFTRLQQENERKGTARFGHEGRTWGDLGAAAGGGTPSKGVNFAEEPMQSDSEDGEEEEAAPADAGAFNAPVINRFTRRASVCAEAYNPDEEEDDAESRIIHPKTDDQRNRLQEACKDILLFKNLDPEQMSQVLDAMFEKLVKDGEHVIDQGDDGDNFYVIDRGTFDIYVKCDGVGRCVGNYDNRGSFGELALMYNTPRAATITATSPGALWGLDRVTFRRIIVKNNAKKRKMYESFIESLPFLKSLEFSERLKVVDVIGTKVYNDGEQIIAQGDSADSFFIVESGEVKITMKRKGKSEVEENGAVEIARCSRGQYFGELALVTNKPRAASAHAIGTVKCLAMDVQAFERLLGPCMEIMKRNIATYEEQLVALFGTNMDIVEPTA
PKA-R1A act = activators of PKA-R1A complex; P00514+P68181; 340,000 tested, 0.083% active; activation, % at 11.4 µM; PKA-R1A dissociation, Cy5-IP20 fluorescence polarization; scaled: DMSO 0%, 113 µM cGMP 100%;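 active = percent activation above the mean of all tested compounds plus 3 SD, cut at about 19% in these data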;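 also: higher means more PKAc released from R1A so a rise in polarization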
Rev-erbA mod = modulates human Rev-erb alpha binding to DNA | Rev-erbα–FITC-DNA binding, fluorescence polarization, 90 min | activity, % at 10 µM | 370,000 tested, 0.79% active | AID 1259318;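 active = activity above about 14%, limit read from the data; passing the limit was not always enough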
NR1D1 mod conf = confirmation of modulators of human Rev-erb alpha DNA binding. 3,000 tested, 61% active. activation, % at 25 µM. Rev-erb alpha FITC-DNA binding, fluorescence polarization, 90 min. shares compounds with Rev-erbA mod;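 active = activation at or above a set limit, or at least 3 SD above the negative control mean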
RORg DNA counter = RORgamma DNA-binding activity, dose-response counter-screen. shares compounds with Rev-erbA mod. purified RORgamma protein-FITC-DNA binding, fluorescence polarization. IC50, µM. 910 tested, 8% active. AID 1259320;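 active = Compounds whose fitted half-maximal concentration for disrupting protein-DNA binding is below 10 micromolar; the record names Rev-erb in its text, so the target is in doubt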
Of the large screens only hits and unclear results are named; the others gave an inactive call (follow-up assays come after a bar, where shown).

CCOc1ccccc1NC(=O)CSc1nnc(SCc2ccccc2)s1	none (no result: PG9 Ab binder, PKA-R2B activ, PKA-R1A act)
C[C@H]1[C@@H](NC(=O)C2CCCCC2)CC[C@@]23CCCN2C(=O)CCC[C@@H]13	none (no result: PG9 Ab binder, PKA-R2B activ, PKA-R1A act)
CCN(CC)c1ccc(/C=C(/C#N)C(=O)NCc2ccccc2)o1	Rev-erbA mod 25 | NR1D1 mod conf inactive
C=CCN1[C@@H](CC(C)C)COc2cccc(N3CCCC3)c2S1(=O)=O	none (no result: PG9 Ab binder, PKA-R2B activ, PKA-R1A act)
Cc1ccc(-c2cc3nc(-c4ccco4)cc(N4CCN(Cc5ccoc5)CC4)n3n2)cc1	none (no result: PG9 Ab binder, PKA-R2B activ, PKA-R1A act)
Cc1nc2ccc(C(=O)OCc3nnc(-c4ccc(Br)cc4)o3)cc2nc1C	Rev-erbA mod 23 | NR1D1 mod conf 19
COC(=O)c1cc(-c2cccc(OCc3ccccc3)c2)c(=O)n2c1CCC2	none (no result: PG9 Ab binder, PKA-R2B activ, PKA-R1A act)
COc1ccc2c(Cl)c(C(=O)NN)sc2c1	none
COc1ccc(OC)c(N=Cc2c(O)c3ccccc3oc2=O)c1	none
Cc1ccc2cc(C#N)c(SCC(=O)N3CCCc4ccccc43)nc2c1	Rev-erbA mod 60 | NR1D1 mod conf 44 | RORg DNA counter inactive
CC(=NNC(=O)CSc1nnc(-c2ccccc2)n1-c1ccccc1)c1ccc2ccccc2c1	none (no result: PG9 Ab binder, PKA-R2B activ, PKA-R1A act)
COc1ccc(C(=O)N2C(=O)c3ccc(N)cc3C2=O)cc1	Rev-erbA mod 23 | NR1D1 mod conf inactive
CN1C(=O)c2cc(NC(=O)c3cccc(F)c3)ccc2OC[C@@H]2O[C@H](CC(=O)NCc3ccccc3)CC[C@H]21	none (no result: PG9 Ab binder, PKA-R2B activ, PKA-R1A act)
CC1CCC2(CCC(=O)N2CCCOC(=O)Nc2cccc(C(F)(F)F)c2)CC1 (stereo not given)	none (no result: PG9 Ab binder, PKA-R2B activ, PKA-R1A act)
O=C(NCC1CCCO1)c1nn2c(C(F)(F)F)cc(-c3cc(Br)cs3)nc2c1Br (stereo not given)	Rev-erbA mod 23 | NR1D1 mod conf inactive
COc1ccc(CN2C(=O)[C@@](O)(c3cccn3C)c3cc(F)ccc32)cc1	none (no result: PG9 Ab binder, PKA-R2B activ, PKA-R1A act)
CC(=O)c1sc(NC(=O)c2cccc(N3C(=O)CCC3=O)c2)nc1-c1ccccc1	Rev-erbA mod 43 | NR1D1 mod conf 28
C=CCN1[C@H](C#N)[C@@H](c2ccc(C#Cc3ccccc3OC)cc2)[C@H]1CO	none (no result: PG9 Ab binder, PKA-R2B activ, PKA-R1A act)
CC(=O)NC(=S)Nc1ccc2oc(-c3cc(F)c(F)cc3Cl)nc2c1	Rev-erbA mod 50 | NR1D1 mod conf 32 | RORg DNA counter inactive
CCOC(=O)C1CCN(C(=O)C(C)(C)NC(=O)Nc2ccc(OC)c(Cl)c2)CC1	none (no result: PG9 Ab binder, PKA-R2B activ, PKA-R1A act)
Nc1ccc2ccccc2c1N=Nc1ccccc1	Rev-erbA mod 23 | NR1D1 mod conf 27
COc1ccc(-n2nc(C(=O)NCC(=O)Nc3ccccn3)c3ccccc3c2=O)cc1Cl	Rev-erbA mod 66 | NR1D1 mod conf 45 | RORg DNA counter inactive
COc1ccc2c(c1)c1nc3n(c(=O)c1n2CC(=O)Nc1cc(C)[nH]n1)CCS3	Rev-erbA mod 19 (no result: PKA-R2B activ, PKA-R1A act) | NR1D1 mod conf inactive
CC(=O)Nc1ccc(NS(=O)(=O)c2ccccc2)c2ccccc12	none
Cc1ccc(/C=N/NC(=O)c2cc3c(ccc4ccccc43)o2)o1	none
CCCC[C@H]1C2CC(OC(=O)Nc3cccc(C(F)(F)F)c3)C(C2)[C@H]2CCCCN21 (stereo not given in full)	none (no result: PG9 Ab binder, PKA-R2B activ, PKA-R1A act)
OC(CCN1CCCCC1)(c1ccccc1)C1CC2C=CC1C2 (stereo not given)	none (no result: PG9 Ab binder, PKA-R2B activ, PKA-R1A act)
O[C@H](COc1ccc(F)cc1)CN1CCC(C(O)(c2ccccc2)c2ccccc2)CC1	none (no result: PG9 Ab binder, PKA-R2B activ, PKA-R1A act)
N#Cc1ccc(NC(=O)c2sc3cc(C(F)(F)F)cnc3c2-c2cccs2)cc1	none
Cc1c(C#N)c(O)[nH]c(=O)c1N=Nc1ccc(S(N)(=O)=O)cc1	Rev-erbA mod 26 | NR1D1 mod conf 17
CCSc1nnc(NC(=O)c2cccc3ccccc23)s1	none
Cc1ccc(C)c(NC(=O)c2cc(-c3ccc(Cl)cc3)nc3ccccc23)c1	none (no result: PG9 Ab binder, PKA-R2B activ, PKA-R1A act)
O=C(Cn1nnc(-c2ccc3c(c2)OCO3)n1)NCc1ccccc1	none
CCN(CC)S(=O)(=O)c1cccc(C(=O)OCC(=O)c2ccc3c(c2)NC(=O)CO3)c1	none
COC(=O)c1c(-c2ccccc2)csc1NC1=NS(=O)(=O)c2ccccc21	Rev-erbA mod 31 | NR1D1 mod conf inactive
COc1ccc2c(c1)c(=O)oc1cc(OCC(=O)NC3CC3)ccc12	Rev-erbA mod 24 | NR1D1 mod conf 34 | RORg DNA counter inactive
CCOc1ccc(CCNC(=O)COC(=O)c2ccc(S(C)(=O)=O)cc2)cc1OCC	Rev-erbA mod 17 | NR1D1 mod conf inactive
CCOC(=O)c1c(NC(=O)CN(CC)CC)sc2c1CCC2	Rev-erbA mod 33 | NR1D1 mod conf inactive
CC1(c2nnnn2-c2ccc3c(c2)OCCO3)CSCC(=O)N1CCc1c[nH]c2ccccc12 (stereo not given)	none (no result: PG9 Ab binder, PKA-R2B activ, PKA-R1A act)
N#CCOc1ccccc1CNC[C@H]1O[C@@H](n2cnc(C(N)=O)n2)[C@H](O)[C@@H]1O	Rev-erbA mod 16 | NR1D1 mod conf inactive
C[C@@H]1C=CCCO[C@]12C(=O)N(CC1CC1)c1cccc(Br)c12	Rev-erbA mod 13 (no result: PKA-R2B activ, PKA-R1A act) | NR1D1 mod conf inactive
CCOC(=O)c1c(NC(=O)c2c(Br)cnn2CC)sc(C)c1C	Rev-erbA mod 28 | NR1D1 mod conf inactive
CCOc1ccc2[nH]c3c(=O)n(CCC4=CCCCC4)cnc3c2c1	Rev-erbA mod 19 | NR1D1 mod conf inactive
CCc1nnc(NC(=O)Cc2ccc(OC)cc2)s1	none
Cc1ccc[n+](-c2nc([O-])sc2/C=N/Nc2ccc([N+](=O)[O-])cc2)c1	Rev-erbA mod 26 | NR1D1 mod conf inactive
Cc1nc2ccc(C(=O)OCc3nnc(-c4ccccc4)o3)cc2nc1C	none
Cc1ccc2c(C(=O)CSc3ccccc3)c(C)[nH]c2c1	Rev-erbA mod 30 | NR1D1 mod conf 28
N#Cc1ccccc1N1CCN(C(=O)C2CCN(c3ncnc4c3sc3cccc(F)c34)CC2)CC1	Rev-erbA mod 49 (no result: PG9 Ab binder, PKA-R2B activ, PKA-R1A act) | NR1D1 mod conf 34 | RORg DNA counter inactive
CSc1nc2cc(C)nn2c(-c2ccc(C(C)(C)C)cc2)c1C#N	Rev-erbA mod 44 | NR1D1 mod conf inactive
COC(=O)C[C@@H]1CC[C@@H]2[C@@H](COc3ccc(NC(=O)Nc4ccccc4)cc3C(=O)N2C)O1	none (no result: PG9 Ab binder, PKA-R2B activ, PKA-R1A act)
c1ccc(Nc2nc(-c3ccncc3)nc3ccccc23)cc1	Rev-erbA mod 30 | NR1D1 mod conf 23
CC(C)NC(=O)CSc1nc(-c2cccs2)cc(-c2ccccc2)c1C#N	Rev-erbA mod 60 | NR1D1 mod conf 47 | RORg DNA counter inactive
c1ccc(CCNc2nc3ccccc3n3nnnc23)cc1	Rev-erbA mod 49 | NR1D1 mod conf 30
COc1cc2c(cc1OC)-c1cc3ccc4c(c3c[n+]1CC2)OCO4	Rev-erbA mod 27 | NR1D1 mod conf 45 | RORg DNA counter inactive
O=C(/C=C\Nc1ccc2c(c1)OCO2)c1ccccn1	Rev-erbA mod 28 | NR1D1 mod conf inactive
CC(=O)Oc1ccc(/C=N\NC(=O)c2cc3c(ccc4ccccc43)o2)cc1	Rev-erbA mod 33 | NR1D1 mod conf 33 | RORg DNA counter inactive
CCOC(=O)c1c(NC(=O)OC)sc2c1CCC2	none
